Screen size: about 360,000 compounds; about 3,600 (1%) were called active.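 Rule for the calls: active = compounds whose plate-normalised and pattern-corrected inhibition of the luciferase reporter signal at the single screening dose is 50% or more; inactive = the rest.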 The list comes from a sample in which actives are over-represented; it also holds similar structures and randomly drawn compounds.
Assay: TROY pathway blockers in reporter cells – Q293 LMP1-TROYcd cells, NF-kB luciferase, uHTS, primary screen (AID 1347056)
Settings: 4 h, at 10 µM, stronger effect = higher value

inhibition, inactive:
CC(=O)Nc1ccc(/C(C)=N/NC(=O)CN(c2ccccc2Br)S(C)(=O)=O)cc1 8.85%
O=C(Cn1cnc2ccccc2c1=O)NCC1COc2ccccc2O1 (stereo not given) -4.41%
COc1cccc(N2C(=O)CC(N3CCc4ccccc4C3)C2=O)c1 (stereo not given) 2.65%
Cc1noc(C)c1S(=O)(=O)N1CCCC(C(=O)Nc2nccs2)C1 (stereo not given) -32.5%
CCc1nc2ccc(C(=O)N3CCN(S(=O)(=O)CC)CC3)cn2c1N(C=O)CCC(C)C 0.5%
COc1ccc(-c2oc(/N=C/N3CCCC3)c(C#N)c2-c2ccc(OC)cc2)cc1 -5.76%
Cc1cc(Cl)c(S(=O)(=O)NCC2CCCO2)cc1OCC(N)=O (stereo not given) -1.29%
NC(=O)C[n+]1cccc(C(N)=O)c1 -13.6%
Cc1ccc(-c2cc(N)on2)cc1 -41.2%
COc1ccc(-c2cc(C(=O)N(C)Cc3ccc(OC)c(OC)c3OC)c3ccccc3n2)cc1OC 19.6%
C/C(CC(=O)NCc1ccc(Cl)cc1)=N\NC(=O)COc1ccc(C)cc1Br -10.5%
COC(=O)[C@]1(C)N[C@H](CN(C)C(=O)c2ccc(C(C)(C)C)cc2)[C@@H]2C(=O)N(C)C(=O)[C@@H]21 -13.4%
CC(=NC1CCN(Cc2ccccc2)CC1)c1c(O)[nH]c(=O)[nH]c1=O 26.3%
O=C(O)c1cc(S(=O)(=O)N2CCCCCC2)c(Cl)cc1Cl 0.33%
Cn1c(=O)c2c(nc(Br)n2CCSc2nc3ccccc3o2)n(C)c1=O -10.2%
O=C(Cn1cnc2ccccc2c1=O)Nc1cccc(S(=O)(=O)N2CCCCC2)c1 6.2%
CCOC(=O)C1CCCN(C(=O)c2ccc(C)c(F)c2)CC1 (stereo not given) 1.56%
Cc1cc(Nc2cccc(C)c2C)n2ncnc2n1 3.52%
COc1cc([C@H](Cc2ccccc2)NC(C)=O)oc(=O)c1 -27%
CCOc1ccc(-c2cc(C(=O)N/N=C/c3ccc(O)cc3)c3ccccc3n2)cc1 42.4%
COc1ccc(CNC(=O)CN2C(=O)c3ccccc3S2(=O)=O)cc1 9.08%
CC(C)(C)OC(=O)NCCCCCC(=O)N/N=C/c1coc2ccccc2c1=O -22.3%
Cc1ccnc(NC(=O)C(C)N2C(=O)c3ccccc3C2=O)c1 (stereo not given) -1.82%
CCCN(CCC)CCNC(=O)c1cc2c(C)nc3ccccc3c2o1 -8.54%
Cn1c(-c2ccc(F)cc2)cc2onc(-c3ccccc3Cl)c2c1=O 6.78%
CCN1CCN(CCNC(=O)c2ccc3c(c2)NC(=O)/C(=C\c2cccc(Cl)c2)S3)CC1 2.74%
CCOC(=O)c1c(C)[nH]c(C)c1C(=O)CSc1nc(N)cc(N)n1 4.52%
CCOC(=O)N1CCN(Cc2nc3ccc([N+](=O)[O-])cc3c(=O)n2-c2cccc(OC)c2)CC1 5.96%

inhibition, active:
CCN(CCCNC(=O)c1ccc2c(c1)NC(=O)CN2C)c1cccc(C)c1 71.7%
Cc1cccc(CS(=O)(=O)c2ncc(Cl)c(C(=O)Nc3ccc(F)cc3)n2)c1 70.8%
COc1cccc(CNc2nc(NCc3ccccc3OC)nc3ccsc23)c1 53.4%
O=C(NCCN1CCOCC1)c1ccc(/C=C2\Sc3ccccc3N(Cc3ccc(F)cc3)C2=O)cc1 51%
COc1cccc2cc(C(N)=O)/c(=N\NC(=O)c3ccccc3)oc12 73.1%
Cc1ccccc1OCC(=O)Nc1ccc(N2CCN(C(=O)C(C)C)CC2)c(Cl)c1 52.5%
COc1cc(SC)ccc1C(=O)Nc1nc(C)cs1 85.8%

Source: PubChem BioAssay AID1347056 (Sanford-Burnham Center for Chemical Genomics, 2019)
